This is an account of results in publication PMC4336329 (PLoS ONE, 2015).

Each structure is given as a SMILES string. Out of some 310,000 compounds screened, about 14,000 (4.5%) showed an effect of 50% or more. Effects have a minus sign here. This excerpt belongs to a sample that is enriched for strong results.
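Also: peak tail current of the secondary pulse compared with the same well before compound.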

The target of this experiment is human ether-à-go-go-related gene (hERG) potassium channel (human, UniProt Q12809). Kind of experiment: primary screen, population patch clamp on CHO cells stably expressing hERG; higher = less effect of the substance.
Sequence of human ether-à-go-go-related gene (hERG) potassium channel (Q12809 whole entry, looked up): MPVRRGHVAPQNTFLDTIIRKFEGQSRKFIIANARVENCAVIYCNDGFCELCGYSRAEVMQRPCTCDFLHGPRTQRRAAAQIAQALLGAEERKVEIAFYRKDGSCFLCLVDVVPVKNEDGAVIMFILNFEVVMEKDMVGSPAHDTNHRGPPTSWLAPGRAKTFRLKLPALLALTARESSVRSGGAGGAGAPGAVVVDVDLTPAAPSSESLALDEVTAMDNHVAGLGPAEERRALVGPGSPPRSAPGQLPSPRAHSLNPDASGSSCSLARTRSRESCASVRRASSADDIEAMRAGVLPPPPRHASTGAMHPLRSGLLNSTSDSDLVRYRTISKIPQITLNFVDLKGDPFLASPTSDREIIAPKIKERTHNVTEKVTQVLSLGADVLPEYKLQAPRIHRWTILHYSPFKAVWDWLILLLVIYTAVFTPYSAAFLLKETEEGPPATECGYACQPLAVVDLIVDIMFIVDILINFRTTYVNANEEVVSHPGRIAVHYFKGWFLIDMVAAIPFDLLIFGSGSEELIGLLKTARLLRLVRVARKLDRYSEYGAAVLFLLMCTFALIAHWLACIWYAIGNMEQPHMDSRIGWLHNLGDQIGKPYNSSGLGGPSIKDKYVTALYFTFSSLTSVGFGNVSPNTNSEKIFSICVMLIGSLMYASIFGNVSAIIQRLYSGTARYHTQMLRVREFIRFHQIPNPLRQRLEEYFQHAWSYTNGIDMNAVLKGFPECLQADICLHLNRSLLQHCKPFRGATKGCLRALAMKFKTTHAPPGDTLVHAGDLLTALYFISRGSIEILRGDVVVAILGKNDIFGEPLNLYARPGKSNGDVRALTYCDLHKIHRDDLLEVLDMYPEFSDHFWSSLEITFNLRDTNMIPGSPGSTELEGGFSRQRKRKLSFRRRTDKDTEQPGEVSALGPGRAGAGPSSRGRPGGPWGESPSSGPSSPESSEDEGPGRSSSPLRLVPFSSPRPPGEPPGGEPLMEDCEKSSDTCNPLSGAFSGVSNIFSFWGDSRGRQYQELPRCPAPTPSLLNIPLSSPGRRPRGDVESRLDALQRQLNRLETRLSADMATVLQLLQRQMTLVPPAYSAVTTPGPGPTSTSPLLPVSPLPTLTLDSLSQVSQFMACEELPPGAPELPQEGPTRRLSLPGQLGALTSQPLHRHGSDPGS
`O=C(NC(=S)Nc1cc(C(F)(F)F)ccc1N1CCOCC1)c1ccco1`: the “hERG current change (%, negative = inhibition) at 10uM” value is 3.6%.

Consider `CCOC(=O)N1CCN(CC(=O)Nc2cc3c(cc2C(C)=O)OCO3)CC1`, for which the “hERG current change (%, negative = inhibition) at 10uM” value is recorded as -1.3%. For the compound `Cc1ccc(-n2c(-c3ccc(Br)cc3)c[n+]3c2CCc2ccc4cccnc4c2-3)cc1.[Br-]`, the “hERG current change (%, negative = inhibition) at 10uM” value is reported as -74.2%.

As for `C[n+]1c(/C=C/c2ccc(O)cc2)ccc2ccccc21.[I-]`, the “hERG current change (%, negative = inhibition) at 10uM” value worked out at -40.3%. Under `CCOc1cc(OCC)nc(S(C)(=O)=O)n1` stands -0.891%; under `O=C(CN1CCN(S(=O)(=O)c2ccc(F)cc2)CC1)NCc1cccs1`, -32.1%. Take `CC1CN(CCc2ccccc2)c2nc3c(c(=O)n(C)c(=O)n3C)n2C1` (stereo not drawn): the “hERG current change (%, negative = inhibition) at 10uM” value is -33.9%.

Regarding `Cc1cccc(/C=C2\CS/C(=C\c3cccc(C)c3)C2=O)c1`, the “hERG current change (%, negative = inhibition) at 10uM” value is 0.505%.

Regarding `COc1cccc(CN(C)C(=O)C2CC(=O)N(c3ccc4c(c3)OCCO4)C2)c1` (stereo not drawn), the “hERG current change (%, negative = inhibition) at 10uM” value is given as 12.1%. The figure for `O=C(CCc1nc2ccccc2n1-c1ccccc1)NCCO` is 6.97%; for `CC(C)(C)OC(=O)N1CCC(c2c(C(=O)N3CCN(C(=O)c4ccco4)CC3)cnn2-c2cccc(Cl)c2)CC1` it is -65.6%; for `Cc1ccc(-n2cc(CNCCCn3cccn3)c(-c3cccc(C)c3)n2)cc1` it is -71.6%. Under `Cc1nnc(NC(=O)CSc2nnc(C)n2Cc2ccccc2)s1` stands 17.7%; under `COCCOC(=O)C1=C(C)N=C2SCCC(=O)N2C1c1cccs1` (stereo not drawn), 13.8%. Under `CCOc1cc(S(=O)(=O)Nc2ccc(Cl)cn2)ccc1Cl` stands 5.67%; under `CSc1nc(NCCCO)c2c3c(sc2n1)CN(C)CC3`, -47.4%; under `COc1ccc(C(=O)CN2CCN(c3ncccn3)CC2)cc1.O=C(O)C(=O)O`, 5.13%. Consider `O=C(NC(=S)Nc1ccccc1)c1cc([N+](=O)[O-])ccc1N1CCOCC1`, for which the “hERG current change (%, negative = inhibition) at 10uM” value is on record as 6.13%. The figure for `CCN(CC(=O)Nc1c(F)cccc1F)C(=O)c1cc([N+](=O)[O-])ccc1N1CCOCC1` is -4.57%; for `Cc1ccc(S(=O)(=O)N/N=C\c2ccc3c(c2)OCO3)cc1C` it is -11.8%; for `CC(C)c1ccc(NC(=O)[C@H](NC(=O)[C@@H]2Cc3ccccc3CN2)c2ccccc2)cc1` it is -6.39%. The figure for `Cc1ccccc1CN1CCC(n2nccc2NC(=O)c2cccnc2)CC1` is -14.6%; for `CCCc1cc(=O)[nH]c(SCC(=O)c2cc(C)n(CC(F)(F)F)c2C)n1` it is 7.55%. The figure for `O=C(CN1CCN(C(=O)c2ccco2)CC1)Nc1ccccc1-c1ccccc1` is -50.5%; for `CNC(=O)C(=O)NCCN1CCN(C(=O)c2ccc([N+](=O)[O-])cc2)CC1` it is -39.6%; for `O=C(NCCN1CCN(c2ccccc2)CC1)Nc1cccc(Br)c1` it is -58.1%.

`CCS(=O)(=O)Nc1ccc(C2=NN(C(=O)c3ccco3)C(c3ccco3)C2)cc1` (stereo not drawn): the “hERG current change (%, negative = inhibition) at 10uM” value is listed as -7.66%. The figure for `Cc1ccc(C(=O)n2nc(-c3ccccc3)nc2NCc2ccco2)cc1` is 16%. Consider `O=C(Nc1ccccc1N1CCCC1)C1CC(=O)N(Cc2ccccc2)C1` (stereo not drawn), for which the “hERG current change (%, negative = inhibition) at 10uM” value is -44.4%.

As to `CC(C)/C=C/CN1CCCC(N2CCN(c3cccc(Cl)c3)CC2)C1` (stereo not drawn), the “hERG current change (%, negative = inhibition) at 10uM” value is -50.7%. The figure for `CCC(C)NC(=O)C1CCN(S(=O)(=O)c2cc([N+](=O)[O-])ccc2Cl)CC1` (stereo not drawn) is -0.184%; for `O=C(COC(=O)C1CC1)Nc1ncc(Cl)cc1Cl` it is 8.23%.

For `Cc1[nH]c2ccccc2c1C(=O)COC(=O)c1ccc[n+]([O-])c1`, the “hERG current change (%, negative = inhibition) at 10uM” value was 0.499%. Take `CC[n+]1c(/C=C/c2ccc(N(C)C)cc2)ccc2ccccc21.[I-]`: the “hERG current change (%, negative = inhibition) at 10uM” value is -72.9%.

With `O=C(Nc1nccs1)c1cc(Cl)ccc1[N+](=O)[O-]`, the “hERG current change (%, negative = inhibition) at 10uM” value was -9.55%.

In the case of `CCN(CC)CCCNC(=O)c1cc(-c2ccccc2)c(N2CCCCC2)s1`, the “hERG current change (%, negative = inhibition) at 10uM” value is given as -51.7%. Under `COc1cccc(C2c3[nH]c4ccccc4c3CCN2Cc2cccc(C)n2)c1` (stereo not drawn) stands -26.6%; under `CCC(NC(=O)c1ccc([N+](=O)[O-])cc1[N+](=O)[O-])c1ccccc1` (stereo not drawn), -56%; under `CCc1ccccc1N(C(C)=O)c1nc(CCl)cs1`, 6.77%.

With `CSCCC(NC(=O)c1ccco1)C(=O)N1CCCCCCC1` (stereo not drawn), the “hERG current change (%, negative = inhibition) at 10uM” value was -4.39%. Regarding `COc1ccccc1NC(=O)CCSc1nnc(-c2ccncc2)o1`, the “hERG current change (%, negative = inhibition) at 10uM” value is listed as -2.96%. The figure for `CCc1nccn1CCC(=O)N1CCCC(N2CCN(c3cccc(Cl)c3)CC2)C1` (stereo not drawn) is -36.1%. On to `CCN(CC(=O)Nc1ccc(OC)cc1)CC(=O)Nc1ccc(Br)cc1F`, for which the “hERG current change (%, negative = inhibition) at 10uM” value is on record as -67.4%.

As to `COc1ccc(CNC(=O)CCSCc2cccc(Cl)c2)cc1`, the “hERG current change (%, negative = inhibition) at 10uM” value is -17%. For the compound `COc1ccc(OC)c(NC(=O)CCCN2C(=O)C3C4C=CC(C4)C3C2=O)c1` (stereo not drawn), the “hERG current change (%, negative = inhibition) at 10uM” value stood at -3.43%.
